Screens: PubChem BioAssay, National Center for Advancing Translational Sciences (NCATS)
Most compounds without a hit are left out; they make up all but 22% or so of the library.
Pf growth 48h: P. falciparum growth inhibition at 48 hours (one generation); 5.9% of 310,000 active; P. falciparum luciferase growth in erythrocytes, 48 h; Potency, µM (doses to about 28.7 µM), for inactives: at the top dose activity change, negative = inhibition, hits mostly inhibitors; also: potency is read from the fitted curve at half-maximal effect; % is scaled to controls: 0 for no effect and ±100 for the full control effect
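Firefly luciferase activity from engineered P. falciparum reports growth; inhibitors lower the luminescent signal. Cultures contained 2% hematocrit erythrocytes at 0.1% final parasitemia.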
Pf growth 96h: inhibits malaria parasite growth, 96 h. P. falciparum luciferase reporter growth, 96 h. Potency, µM (titrated, usually from 28.7 µM), inactives show at the top dose activity change, negative = inhibition, most hits filed as inhibitors. 6.9% of 320,000 active; also: potency is read from the fitted curve at half-maximal effect; % is scaled to controls: 0 for no effect and ±100 for the full control effect
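Two-generation exposure (96 h) targets delayed-death phenotype. Reporter parasites carrying integrated firefly luciferase, in red cells at 2% hematocrit and 0.05% parasitemia final, kept at 37 C, 5% CO2; luminescence loss indicates inhibition.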
Shiga inhibitor: inhibitors of Shiga toxin in Vero cells | Vero cells, Shiga toxin protein synthesis inhibition reporter | inhibition, % at 38.7 µM | 9.2% of 290,000 active | AID 2315; in the data active = inhibition mostly above about 28%, no sharp cut-off; inactive = mostly below about 43%; also: 0% is about no effect
LmPK inh: inhibitors of Leishmania mexicana pyruvate kinase. purified LmPK, Kinase-Glo ATP luminescence, 1 h. Potency, µM (titrated, usually from 57.5 µM), without a hit: top-dose activity change, negative = inhibition, usual class: inhibitors. 0.37% of 290,000 active. AID 1721; also: potency is read from the fitted curve at half-maximal effect; % is scaled to controls: 0 for no effect and ±100 for the full control effect
Target sequence (Q27686 whole entry, looked up): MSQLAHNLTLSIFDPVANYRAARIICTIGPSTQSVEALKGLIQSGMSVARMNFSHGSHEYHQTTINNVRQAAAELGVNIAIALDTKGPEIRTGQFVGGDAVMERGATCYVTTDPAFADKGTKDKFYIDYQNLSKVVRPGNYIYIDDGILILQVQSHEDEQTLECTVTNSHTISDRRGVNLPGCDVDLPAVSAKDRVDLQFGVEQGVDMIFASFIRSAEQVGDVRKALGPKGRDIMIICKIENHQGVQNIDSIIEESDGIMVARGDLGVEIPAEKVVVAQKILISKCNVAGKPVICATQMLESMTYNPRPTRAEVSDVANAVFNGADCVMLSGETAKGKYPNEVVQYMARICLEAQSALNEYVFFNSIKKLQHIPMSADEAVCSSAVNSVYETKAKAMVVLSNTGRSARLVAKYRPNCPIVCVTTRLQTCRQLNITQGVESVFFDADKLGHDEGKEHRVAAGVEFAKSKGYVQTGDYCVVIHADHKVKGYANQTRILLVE
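ATP generated from ADP (0.1 mM) and PEP (0.5 mM) by 0.1 nM LmPK over 1 h at room temperature (pH 7.2 imidazole buffer) was detected by coupled luciferase luminescence. Values were normalized to uninhibited and no-enzyme wells.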
CHX counter: counter-screen for Shiga toxin inhibitors: cycloheximide protein synthesis inhibition; max response, %; cell reporter, cycloheximide protein synthesis inhibition counterscreen; 12% of 300,000 active; in the data active = max response mostly above about 13%, no sharp cut-off; inactive = mostly below about 14%; also: read at 38.3 µM for the half of the compounds with a filed dose; 0% is about no effect
The depositor's hits bear a star; [ ] = another dose, or the depositor's remark. Unless noted, calls follow the shape of the dose curve; as a rule, active = well fitted inhibition curve with a large enough effect; inconclusive = small, poorly fitted or top-dose-only effect, or another doubt; inactive = no such curve, though single readings can be large or run the other way.

What do the screens show for `O=C(Cc1ccc(S(=O)(=O)N2CCCC2)s1)Nc1nc2c(s1)CCCC2`?
Pf growth 48h: inconclusive; Pf growth 96h: -1%[5.75 µM]; Shiga inhibitor: 46*; LmPK inh: 8%; CHX counter: 28*

How did O=C(OCc1cccc([N+](=O)[O-])c1)c1ccc2ccccc2n1 do in these assays?
Pf growth 48h: 82%; Pf growth 96h: 27%; Shiga inhibitor: 57; LmPK inh: 10%; CHX counter: 23

What do the screens show for `Cc1ccc(C(=O)OC(C)C(=O)NC2CCCCC2C)cc1S(=O)(=O)N1CCOCC1` (configuration not stated)?
Pf growth 48h: inconclusive; Pf growth 96h: -8%; Shiga inhibitor: -6; LmPK inh: -2%; CHX counter: 1

What do the screens show for `CC(C)(C)c1ccc(NC(=O)CCNC(=O)c2ccco2)cc1`?
Pf growth 48h: 25%; Pf growth 96h: 13%; Shiga inhibitor: 33; LmPK inh: 10%; CHX counter: 19*

Results for C=CCN(c1ccccc1)S(=O)(=O)c1ccc2[nH]cc(C(=O)NCCOC)c(=O)c2c1 ?
Pf growth 48h: inconclusive; Pf growth 96h: 4.7µM*; Shiga inhibitor: -6; LmPK inh: 2%; CHX counter: -2

How did O=C(NCc1ccccc1)C1CCCN1S(=O)(=O)c1cccc2cccnc12 (configuration not stated) do in these assays?
Pf growth 48h: -6%; Pf growth 96h: 4.7µM*; Shiga inhibitor: -5; LmPK inh: 1%; CHX counter: -2

Results for O=C(CSc1nnnn1-c1ccc2c(c1)OCCO2)OC1CCCCC1 ?
Pf growth 48h: 18%; Pf growth 96h: inconclusive; Shiga inhibitor: 102*; LmPK inh: 4%; CHX counter: 34*

How did Cc1cc(C)cc(N=Cc2[nH]c3ccc(Br)c(Cl)c3c2O)c1 do in these assays?
Pf growth 48h: 1.5µM*; Pf growth 96h: inconclusive; Shiga inhibitor: -19; LmPK inh: -13%; CHX counter: -2

How did Cc1ccc(-c2nc(Nc3cccc(O)c3)c3ccccc3n2)cc1 do in these assays?
Pf growth 48h: 8%[0.00184 µM]; Pf growth 96h: inconclusive; Shiga inhibitor: 33; LmPK inh: 1%; CHX counter: 2

How did CCOC(=O)C1CN(S(=O)(=O)c2ccc(C)cc2)c2ccccc2O1 (configuration not stated) do in these assays?
Pf growth 48h: -19%; Pf growth 96h: -10%; Shiga inhibitor: -3; LmPK inh: -4%; CHX counter: 2

What do the screens show for `CNC(=S)Nc1ccc(N2CCN(c3ccc(C(F)(F)F)cn3)CC2)nc1`?
Pf growth 48h: inconclusive; Pf growth 96h: 6%; Shiga inhibitor: -6; LmPK inh: -1%; CHX counter: -1

Results for O=[N+]([O-])c1ccc2c(c1)ncn2-c1ccccc1 ?
Pf growth 48h: 29%; Pf growth 96h: inconclusive; Shiga inhibitor: 19; LmPK inh: -3%; CHX counter: 14

What do the screens show for `CCCCc1cn(C[C@H]2CC[C@@H]([C@@H]3CC[C@H](Cn4cc(CCCC)nn4)O3)O2)nn1`?
Pf growth 48h: 26%; Pf growth 96h: inconclusive; Shiga inhibitor: -5; LmPK inh: -5%; CHX counter: -1

What do the screens show for `COc1cccc(/C=N/Nc2nc(Nc3ccccc3)nc(-n3nc(C)cc3C)n2)c1O`?
Pf growth 96h: inconclusive; Shiga inhibitor: 31*; LmPK inh: -1%; CHX counter: 44*

What do the screens show for `CCC(=O)c1ccc(OCc2ccccc2)c(OC)c1`?
Pf growth 48h: 237%; Pf growth 96h: inconclusive; Shiga inhibitor: 88*; LmPK inh: 0%; CHX counter: 43*

Results for CCOC(=O)C1(Cc2cccc(OC)c2)CCCN(C(=O)CCc2cccnc2)C1 (configuration not stated) ?
Pf growth 48h: inconclusive; Pf growth 96h: -5%; Shiga inhibitor: 69*; LmPK inh: 0%; CHX counter: 46*

Results for C(=N\n1cnnc1)/c1cccc(OCCOc2ccccc2)c1 ?
Pf growth 48h: 67%; Pf growth 96h: 14%; Shiga inhibitor: 94*; LmPK inh: -7%; CHX counter: 20*

Results for CCOCC(O)COc1ccc(NC(=O)CC[S+](C)C)cc1 (configuration not stated) ?
Pf growth 48h: -14%; Pf growth 96h: -3%

How did CCCN(CCC)S(=O)(=O)c1ccc(NC(=O)Cc2cccs2)cc1 do in these assays?
Pf growth 96h: inconclusive; Shiga inhibitor: 16; LmPK inh: -1%; CHX counter: 1

Results for COc1ccccc1CC(=O)Nc1ccc2nc(C)sc2c1 ?
Pf growth 48h: 54%; Pf growth 96h: 34%; Shiga inhibitor: 80*; LmPK inh: 1%; CHX counter: 25*

What do the screens show for `CC(C)(C)NC(=O)C1Cc2ccccc2CN1C(=O)Nc1ccccc1Cl` (configuration not stated)?
Pf growth 48h: -27%; Pf growth 96h: -13%; Shiga inhibitor: -14; LmPK inh: 3%; CHX counter: -2

What do the screens show for `CCOC(=O)c1c(NC(=O)CN2C(=O)NC3(CCCCCC3)C2=O)sc(C)c1-c1ccc(C)cc1`?
Pf growth 48h: inconclusive; Pf growth 96h: inconclusive; Shiga inhibitor: -14; LmPK inh: 2%; CHX counter: -6

Results for Cc1[nH]c2ccccc2c1/C=N/NS(=O)(=O)c1ccccc1 ?
Pf growth 48h: 7%; Pf growth 96h: 32%; Shiga inhibitor: 6; LmPK inh: 3%; CHX counter: 5

Results for COc1ccc(/C=N/NC(=O)CN(CCc2ccccc2)S(=O)(=O)c2ccc(NC(C)=O)cc2)cc1OC ?
Pf growth 48h: inconclusive; Pf growth 96h: 9.3µM*; Shiga inhibitor: -6; LmPK inh: 0%; CHX counter: -3

What do the screens show for `CCN(c1ccccc1)c1ncnc2c1cnn2-c1ccccc1`?
Pf growth 96h: 102%; Shiga inhibitor: 65*; LmPK inh: 9%; CHX counter: 26*

What do the screens show for `CCCCSCCCNC(=O)Nc1ccc(CC)cc1`?
Pf growth 48h: 5%; Pf growth 96h: inconclusive; Shiga inhibitor: 6; LmPK inh: -7%; CHX counter: 11*

How did COc1ccccc1CN1CC(C(=O)NCc2ncccc2C)CCC1=O (configuration not stated) do in these assays?
Pf growth 48h: 9%; Pf growth 96h: -10%; Shiga inhibitor: 13; LmPK inh: 4%; CHX counter: 11

How did CCN(CC)c1ccc(/C=C(\C#N)C(N)=O)cc1 do in these assays?
Pf growth 48h: 98%; Pf growth 96h: 1%; Shiga inhibitor: 71; LmPK inh: -2%; CHX counter: 29*

What do the screens show for `CCCCC(C(=O)OCC)C(N)Cc1ccc(F)cc1` (configuration not stated)?
Pf growth 48h: inconclusive; Pf growth 96h: 45%; Shiga inhibitor: -15; LmPK inh: 1%; CHX counter: 16

Results for COC(=O)c1c(NC(=O)c2ccco2)sc2c1CCC2 ?
Pf growth 48h: 18%; Shiga inhibitor: 12; LmPK inh: 0%; CHX counter: 3

What do the screens show for `CCOC(=O)c1cccc(NC(=O)CSc2nnc(COc3ccccc3C)o2)c1`?
Pf growth 48h: 0%; Pf growth 96h: 7.4µM*; Shiga inhibitor: -9; LmPK inh: 5%; CHX counter: 4

Results for CCSc1nnc2c3cc(CC)ccc3n(C)c2n1 ?
Pf growth 48h: 0%; Pf growth 96h: inconclusive; Shiga inhibitor: 54; LmPK inh: 5%; CHX counter: active
